In PubChem BioAssay AID588726 (The Scripps Research Institute Molecular Screening Center, 2011):
The whole screen tested about 360,000 compounds, of which about 8,200 (2.3%) were called active. The sample holds actives, similar compounds and a random draw of the others, so the mix is not that of the screen. A number with no mark means an inactive call. Rule as the data show it: active = inhibition above about 27%; inactive = the rest.

What follows are compounds tested against Fructose-bisphosphate aldolase (Mycobacterium tuberculosis (strain ATCC 25618 / H37Rv)) (UniProt P9WQA3) (assay: Mtb FBA enzyme inhibitors, primary screen, biochemical, fluorescence, strain H37Rv (AID 588726;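 also: 0% = vehicle and 100% = reference inhibitor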)). Settings: purified M. tuberculosis FBA, fluorescence read-out, at 1 µM, hits give high values.
Fructose-bisphosphate aldolase (Mycobacterium tuberculosis (strain ATCC 25618 / H37Rv)), sequence (P9WQA3 whole entry, looked up): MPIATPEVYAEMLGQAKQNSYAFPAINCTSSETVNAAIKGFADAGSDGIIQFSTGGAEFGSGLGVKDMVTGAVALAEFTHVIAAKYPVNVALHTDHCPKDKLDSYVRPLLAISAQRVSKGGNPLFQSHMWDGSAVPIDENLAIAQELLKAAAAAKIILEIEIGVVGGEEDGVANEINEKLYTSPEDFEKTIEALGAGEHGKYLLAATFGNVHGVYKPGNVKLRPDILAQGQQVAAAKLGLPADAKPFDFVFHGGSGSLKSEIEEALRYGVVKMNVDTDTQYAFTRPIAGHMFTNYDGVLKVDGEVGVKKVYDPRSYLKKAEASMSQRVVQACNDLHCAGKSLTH
For `COc1cccc(C2CC(c3cccs3)=NN2C(=O)CSC2=NCCS2)c1OC` (centres undefined), the inhibition was 6.98%. With `Cc1ccccc1Nc1c(-c2ccccc2)nc2ncccn12` the inhibition was 2.19%. For `Fc1ccc(N2N=C(c3cccs3)CC2c2ccco2)c(F)c1` (centres undefined), the inhibition was 102% (active). In the case of `CC(=O)N1C(=O)C2(Nc3ccccc3N2)c2ccccc21`, the inhibition is reported as 6.98%. For `O=C(NC1CCN(Cc2ccccc2)CC1)c1cc(Br)c(Br)[nH]1`, the inhibition was 40% (active). For `Cc1ccc(CCn2c3c(c4ccccc42)CN(C)CC3)cn1`, the inhibition was 4.44%. For `O=C(Nc1cccc(Cl)c1)c1cncn1-c1ccc(F)cc1`, the inhibition was 6.15%. `CCCCCCc1cc2cc(-c3nnc(-c4ccccc4)o3)c(=O)oc2cc1O` showed an inhibition of 4.92%. `COC(=O)c1cc(CNC(=O)CC(C)c2ccccc2)ccc1OC` (centres undefined) showed an inhibition of -0.38%. `CS(=O)(=O)Nc1ccc(C2=NN(S(C)(=O)=O)C(c3cccs3)C2)cc1` (centres undefined) was tested, and the inhibition was 73.8% (active). For `O=C1NC2(CCCCC2)N=C1c1ccccc1`, the inhibition was 1.74%. With `CC(C)(C)C(=O)Nc1cccc(-c2ccc[nH]2)n1` the inhibition was 29.7% (active). Compound `CSCCNC(=O)c1ccc2nc(Cc3ccccc3F)oc2c1` has an inhibition of 3.27%. Compound `Cc1ccc(S(=O)(=O)Nc2ccc(F)c(S(=O)(=O)N3CCOCC3)c2)cc1` has an inhibition of -0.06%. With `CCC(=O)c1ccc(OCC(=O)OCC(=O)N2CCc3ccccc3C2)cc1` the inhibition was 6.24%. Compound `COc1cccc(N2CCN(c3ccc4nnc(CCC(=O)N5CCN(C)CC5)n4n3)CC2)c1` has an inhibition of 1.71%. With `CCCc1cc(=S)n2c([nH]c3ccccc32)c1C#N` the inhibition was 14.3%. `CC(C)(C)NC(=O)COc1ccc(CNc2ccc3[nH]c(=O)[nH]c3c2)cc1` was tested, and the inhibition was 64.6% (active). For `Cn1ncc2c(N3CCCCC3)nc(NCCCO)nc21`, the inhibition was -2.65%. Compound `O=C(O/N=C(/c1ccccc1)c1ccncc1)c1ccccc1[N+](=O)[O-]` has an inhibition of 2.83%. For `COc1ccc(C2=NN(c3ccccc3)C(c3cccs3)C2)cc1` (centres undefined), the inhibition was 113% (active). `Cc1ccc(OCC(=O)Nc2ccccc2Sc2ccc(Cl)cc2)c([N+](=O)[O-])n1` was tested, and the inhibition was -0.96%. `COc1ccc(-n2cc(CNC3CCOCC3)c(-c3cccc(F)c3)n2)cc1` was tested, and the inhibition was 50.5% (active). Compound `CCOC(=O)c1cnn(Cc2ccccc2Cl)c1N` has an inhibition of -1.37%. For `COc1ccc(C2=NS(=O)(=O)N(C)C(C(=O)N(C)Cc3ccccc3)=C2)cc1`, the inhibition was 4.86%. In the case of `CCOc1ccc2nc(Nc3nc4ccc(NC(C)=O)cc4s3)sc2c1`, the inhibition is reported as 44.8% (active). Compound `COC(=O)c1onc(-c2c(OC)cc(OC)cc2OC)c1C(=O)OC` has an inhibition of -3.51%. Work on `O=C(CSc1nc2c(cnn2-c2ccc(F)cc2)c(=O)[nH]1)N1CCCCCC1` yielded an inhibition of 2.6%. In the case of `Cc1cc(NC(=O)CN2C(=O)NC(CCc3ccccc3)C2=O)no1` (centres undefined), the inhibition is reported as 0.86%. In the case of `COCCNC(=O)c1onc(CSc2cccc(C)c2)c1C(=O)O`, the inhibition is reported as 1.01%. `O=C(N/N=C/c1cccc2cccnc12)[C@H]1C[C@@H]1c1ccccc1` was tested, and the inhibition was -0.16%. `CCSc1nc(=S)n(CC)c(C)c1C(C)=O` was tested, and the inhibition was -0.42%. With `Cc1ccc(-c2nc3ccccc3[nH]2)cc1N` the inhibition was 176% (active). `CN(C(=O)c1cccc(NC(=O)Cc2ccc(NC(=O)C3CCCN(C(=O)C4CC4)C3)cc2)c1)C1CC1` (centres undefined) showed an inhibition of 0.61%. For `CCOC(=O)c1c(C)oc2cc(Br)c(OCC(N)=O)cc12`, the inhibition was 5.33%. Work on `COc1ccc(C(=O)Nc2ccc(C(=O)NCC3CCCO3)cc2)c(OC)c1OC` (centres undefined) yielded an inhibition of -1.55%. `O=C1NC(=O)C(c2ccc(Cl)cc2)N1` (centres undefined) gave an inhibition of 3.68%. `O=C(O[C@H]1[C@H](Cc2ccccc2)NS(=O)(=O)[C@H]2C[C@@H]3C=C[C@]12O3)c1ccc([N+](=O)[O-])cc1` was tested, and the inhibition was 1.68%. `Cc1nc2scc(-c3cccs3)c2c(=O)n1N` was tested, and the inhibition was -0.89%. `O=C(Nc1c(-c2ccccc2)nc2c(Br)cc(Br)cn12)c1ccco1` was tested, and the inhibition was 1.02%. `Cc1ccnc(NC(=O)C2CCN(S(=O)(=O)c3c(C)c(C)cc(C)c3C)CC2)c1` showed an inhibition of 1.99%. `N#Cc1nc(-c2ccc(OCc3ccccc3)cc2)oc1NCCCN1CCOCC1` was tested, and the inhibition was 92.7% (active). `CCCCSc1nnc(-c2ccc(C)cc2)o1` gave an inhibition of 3.13%. For `Cc1cccc(C)c1NC(=O)C1CCCN1C(=O)OC(C)(C)C` (centres undefined), the inhibition was -0.82%. `COc1ccc2c3c(c(=O)oc2c1OCC(=O)C(C)(C)C)CCCC3` was tested, and the inhibition was 63.3% (active). Work on `COc1ccc(C(C(=O)NC2CCCC2)N(CCCO)C(=O)Cn2nnc(-c3ccc(C)o3)n2)cc1` (centres undefined) yielded an inhibition of 0.22%. In the case of `COCCCN1C(=O)C(=O)/C(=C(/O)c2ccc(S(=O)(=O)N3CCOCC3)cc2)C1c1ccc(F)cc1` (centres undefined), the inhibition is reported as 4.42%. Work on `CCCC(O)(c1ccccc1)C(c1ccccc1)c1ccccn1` (centres undefined) yielded an inhibition of -3.41%. `C=CCn1c(CCNC(=O)c2cccs2)n[nH]c1=S` was tested, and the inhibition was 0.26%. In the case of `O=C(Nc1ccc2c(c1)OCCO2)C1CCCC1`, the inhibition is reported as -2.43%. For `O=C(Nc1ccc([N+](=O)[O-])cc1)C1(c2ccccc2)CCOCC1`, the inhibition was -1.46%. Work on `Cc1ccc(N2C(=O)CC(N3CCSCC3)C2=O)c(C)c1` (centres undefined) yielded an inhibition of 3.11%. Work on `COC(=O)c1sc(N2CCN(Cc3ccccc3)CC2)nc1N` yielded an inhibition of 1.57%. `CC(=O)Nc1ccc(S(=O)(=O)NCC(=O)OCc2cc(=O)oc3ccc4ccccc4c23)cc1` was tested, and the inhibition was 124% (active). With `Cc1ccc(S(=O)(=O)N2C[C@]3(O)C[C@@H]4C(=O)N(c5ccccc5)C(=O)[C@@H]4C[C@]3(OC(=O)NC3CC3)C2)cc1` the inhibition was 0.49%. `Cc1oc(CC(C)C)c(CN2CCCC2)c1C(=O)O` was tested, and the inhibition was -9.07%. For `Cc1sc2nc(-c3ccccc3F)oc(=O)c2c1C`, the inhibition was -0.79%. In the case of `COc1ccccc1CN(C)C(=O)c1cc2ccccc2o1`, the inhibition is reported as 2.4%. `COCCCNC(=O)/C(C#N)=C/c1c(N2CCCCCC2)nc2ccccn2c1=O` was tested, and the inhibition was 74.5% (active). For `O=C(O)CCCn1c(=O)c2cccn2c2ccc(F)cc21`, the inhibition was 6.9%. With `CC(C)=CCCC1(C)C=Cc2c(ccc3c2[nH]c2cc(O)c(C)cc23)O1` (centres undefined) the inhibition was -3.09%. Compound `O=C(COc1ccc(-c2ccccc2)cc1)NN=C1CCCC1` has an inhibition of 4.25%. Work on `C/C(=N/OC(=O)c1ccc(Br)cc1)c1ccc(C)cc1` yielded an inhibition of 1.15%. `CNC(=O)C[C@H]1C(=O)N(Cc2ccccc2)C[C@@H]1CSC` gave an inhibition of 3.42%. With `Clc1nc(NC2CCCC2)nc(N2CCOCC2)n1` the inhibition was 2.59%. In the case of `CCCCOc1ccc(-c2nnc(-c3ccco3)o2)cc1`, the inhibition is reported as 46.1% (active). In the case of `Cc1ccc(C2CC(c3cccc(NS(C)(=O)=O)c3)=NN2S(C)(=O)=O)cc1` (centres undefined), the inhibition is reported as -2.56%. `O=C(NCc1ccccc1)c1ccc(CNc2c(N3CCCC3)c(=O)c2=O)cc1` showed an inhibition of 4.44%. With `CC12CCC(C(=O)N3CCN(c4ncccn4)CC3)(c3nc4ccccc4nc31)C2(C)C` (centres undefined) the inhibition was 30% (active). `CCCCN(C)CCC(=O)Nc1ccc(Cl)cc1` was tested, and the inhibition was 0.51%. For `Cc1csc(/N=C/N(C)C)c1C#N`, the inhibition was -1.13%. For `CC1(C)Cc2c(C#N)c(SCc3nc4ccccc4[nH]3)nc(N3CCOCC3)c2CO1`, the inhibition was 29.3% (active). Work on `CC(=O)Nc1cccc(-c2ccnc3c2CC(C)(C(=O)NCc2ccccc2)O3)c1` (centres undefined) yielded an inhibition of 1.41%. In the case of `CCN1CCN(C(=O)CN(C)S(=O)(=O)c2ccc(OC)cc2)CC1`, the inhibition is reported as -1.71%. With `CCc1cc(=O)oc2cc(C)cc(OC(C)C(=O)O)c12` (centres undefined) the inhibition was 176% (active). With `CN(C(=O)COc1ccccc1)c1nnc(-c2ccncc2)s1` the inhibition was 53.2% (active). With `COC(=O)C1=NNC2(c3ccc(C)cc3)C(=O)N(c3cccc(C)c3C)C(=O)C12` (centres undefined) the inhibition was -2.73%. In the case of `Cc1occc(=O)c1OCc1c(Cl)cccc1Cl`, the inhibition is reported as 2.61%. `Cc1nc(NCc2ccccc2)c(C(N)=O)c2c1COC(C)(C)C2` showed an inhibition of 22.3%. `CN1C[C@@H](CO)O[C@@H](n2cnc3c(N4CCN(CCO)CC4)ncnc32)C1` was tested, and the inhibition was -1.44%. Compound `C=CCn1c(SCc2nnc(-c3ccccc3)o2)nnc1C(O)c1ccccc1` (centres undefined) has an inhibition of 1.46%. For `Cn1c(=O)c2c(nc(N3CCOCC3)n2CCNC2=NCCC2)n(C)c1=O`, the inhibition was 0.36%. For `COc1ccc(-n2c(SCC(=O)Nc3ccc4c(c3)OCO4)nnc2C(C)N2CCCCC2)cc1` (centres undefined), the inhibition was 0.95%. `CCN1CC=C2C(C#N)=C(N)C(C#N)(C#N)[C@H](c3ccoc3)[C@H]2C1` was tested, and the inhibition was 28% (active). `CCOC(=O)[C@H]1[C@H]2COc3ccc(C)cc3[C@@H]2N2C(=O)CN(Cc3ccc(F)cc3)C(=O)[C@@]12C` showed an inhibition of 0.55%. Work on `O=c1ccc(-c2ccc(S(=O)(=O)Nc3ccccc3)o2)n[nH]1` yielded an inhibition of 2.01%. `CC1=CC2=NC(=O)CC(C)(C(=O)N(CC(=O)NC(C)(C)C)Cc3ccccc3)N2C=C1` (centres undefined) was tested, and the inhibition was 39.1% (active). In the case of `COc1ccc(S(=O)(=O)NC(=O)C2(C)CCN2C(=O)c2ccccc2CCc2ccccc2)cc1` (centres undefined), the inhibition is reported as 0.28%. `COCc1cc(=O)[nH]c(-c2ccc(C(F)(F)F)cc2)n1` gave an inhibition of 2.51%. `COc1ccc(C(=O)OCC(=O)NC(=O)CCSc2ccccc2)cc1` showed an inhibition of -0.72%. Compound `COc1cc(NC(=O)c2ccccc2NS(=O)(=O)c2ccc(Cl)s2)cc(OC)c1` has an inhibition of 2.51%. Work on `CCOC(=O)C1CCN(C(=O)COc2cccc3ccccc23)CC1` yielded an inhibition of -4.37%. Compound `O=c1[nH]oc(O)c1-c1ncc(C(F)(F)F)cc1Cl` has an inhibition of 0.86%. With `CN1CCc2c(sc3c2c(NCc2ccco2)nc2nnnn23)C1` the inhibition was 37.5% (active).
